27 compounds from ChEMBL document CHEMBL1157539, “Thousands of chemical starting points for antimalarial lead identification” (Nature, 2010) can be followed below.

Assay type in all cases: functional
For experiment [1], the system named is Plasmodium falciparum. Kind of experiment: GSK_TCMDC: Inhibition of Plasmodium falciparum 3D7 in whole red blood cells, using parasite LDH activity as an index of growth. Test compounds present at 2uM.
Experiment [2] has as its system Plasmodium falciparum. As to the kind of experiment: GSK_TCMDC: Inhibition of Plasmodium falciparum Dd2 in whole red blood cells, using parasite LDH activity as an index of growth. Test compounds present at 2uM.
The test system of a further experiment is HepG2. As to the kind of experiment: GSK_TCMDC: Percent inhibition of human HepG2 cell line. Test compounds present at 10uM.

For orientation: Inhibition means the drop in the measured response relative to a control, in per cent.

For the compound `CNC(=O)Cc1ccc(C(=O)Nc2cccc(-c3csc(-c4nc5ccccc5[nH]4)c3)c2)cc1`, the Inhibition in the experiment with Plasmodium falciparum [1] is 95%; with Plasmodium falciparum [2], 69%; in the experiment with HepG2, 36%.

Regarding `CN(CCCCNC(=O)/C=C/c1ccccc1)C1CC2(CCN(C(=O)OC(C)(C)C)CC2)c2ccccc21` (stereo unspecified), the Inhibition with Plasmodium falciparum [1] was determined as 87%; in the experiment with Plasmodium falciparum [2], 51%; in the experiment with HepG2, 11%.

`COc1ccc2ncc(Cl)c(CCN3CCC(NCc4ccc5c(n4)NC(=O)CO5)CC3)c2c1.Cl`: the Inhibition came out at 92% in the experiment with Plasmodium falciparum [1], 26% in the experiment with Plasmodium falciparum [2] and 25% with HepG2.

Regarding `CC1(C)N=C(N)N=C(N)N1c1ccc(Cl)cc1.O=C(O)c1cc2ccccc2c(Cc2c(O)c(C(=O)O)cc3ccccc23)c1O`, the results for the Inhibition in the experiment on Plasmodium falciparum [1], with Plasmodium falciparum [2] and in the experiment with HepG2 were 95%, 4% and 42%, respectively.

Consider `Cl.Oc1cccc(Nc2ccnc3cc(-c4cc5ccccc5o4)ccc23)c1`, for which the Inhibition amounted to 100% in the experiment with Plasmodium falciparum [1], 71% in the experiment with Plasmodium falciparum [2] and 9% in the experiment with HepG2.

With `Fc1ccc2[nH]c(-c3cccc(-c4cccc(CN5CCN(c6ccncc6)CC5)c4)c3)nc2c1.O=C(O)C(F)(F)F`, the Inhibition in the experiment with Plasmodium falciparum [1] worked out at 100%; in the experiment on Plasmodium falciparum [2], 99%; with HepG2, 71%.

Take `Br.CC1(C)NC(N)=NC(=N)N1OCCCO`: the Inhibition with Plasmodium falciparum [1] is reported as 96%; with Plasmodium falciparum [2] it was 0%; in the experiment on HepG2, 27%.

As to `CC1CN(c2ncc(-c3ccc(CNC4Cc5ccccc5C4)cc3)cn2)CC(C)N1.O=CO` (stereo unspecified), the figures for the Inhibition in the experiment on Plasmodium falciparum [1], in the experiment with Plasmodium falciparum [2] and in the experiment on HepG2 were 85%, 78% and 27%, respectively.

In the case of `COc1ccc(C2CC(c3cccs3)=NN2C(=O)c2ccco2)cc1OC` (stereo unspecified), the Inhibition came to 100% with Plasmodium falciparum [1], 97% in the experiment with Plasmodium falciparum [2] and 0% in the experiment with HepG2.

For `Cc1nc(Nc2ccc(F)cc2)nc(N2CCc3ccccc3[C@@H]2C)c1C.Cl`, the figures for the Inhibition in the experiment with Plasmodium falciparum [1] and in the experiment on HepG2 were 92% and 12%, respectively.

With `Cl.N=c1n(CCN2CCCC2)c2ccccc2n1CC(O)c1ccc(Cl)c(Cl)c1` (stereo unspecified), the Inhibition in the experiment with Plasmodium falciparum [1] amounted to 100%; with Plasmodium falciparum [2] it was 6%; in the experiment with HepG2 it was 36%.

In the case of `FC(F)(F)c1cc(C(F)(F)F)c2cc(CNCCCNc3nc4ccccc4[nH]3)[nH]c2c1`, the Inhibition in the experiment on Plasmodium falciparum [1] turned out to be 100%; in the experiment with Plasmodium falciparum [2] it was 99%; in the experiment on HepG2 it was 99%.

For the compound `O=C(NCc1cccc(Cl)c1)c1ccc(CNC2CCN(Cc3ccccc3)CC2)cc1.O=C(O)C(F)(F)F`, the values for the Inhibition with Plasmodium falciparum [1], in the experiment with Plasmodium falciparum [2] and with HepG2 were 100%, 50% and 13%, respectively.

As for `CC(CC1CCCCC1)NCc1ccccc1OCCC(=O)N1CCCC1C(N)=O` (stereo unspecified), the Inhibition is 97% with Plasmodium falciparum [1] and 5% in the experiment on HepG2.

`Cc1ccc(Nc2c3ccccc3nc3ccc(C)cc23)cc1`: the Inhibition with Plasmodium falciparum [1] is reported as 88%; in the experiment on HepG2, 26%.

For `Cc1cc(OCCCN2CCC(NC(=O)c3ccc(Br)cc3)C2)c2ccccc2n1` (stereo unspecified), the Inhibition with Plasmodium falciparum [1] was 85%; in the experiment with HepG2, 13%.

In the case of `Cc1ccc(-c2cnc3[nH]cc(-c4ccc(C(=O)O)c(C)c4)c3c2)cc1C.O=C(O)C(F)(F)F`, the figures for the Inhibition with Plasmodium falciparum [1] and in the experiment with HepG2 were 96% and 37%, respectively.

With `O=C(O)CCSc1ncnc2[nH]cnc12`, the Inhibition in the experiment on Plasmodium falciparum [1] stood at 100%; in the experiment with HepG2, 7%.

Take `c1ccc2sc(-c3csc(Nc4ccncc4)n3)nc2c1`: the figures for the Inhibition with Plasmodium falciparum [1] and with HepG2 were 86% and 0%, respectively.

As to `COc1ccc2c(c1)C(C)(CCCN(C)C)C(=O)N2C.O=C(O)C(=O)O` (stereo unspecified), the Inhibition is 93% with Plasmodium falciparum [1] and 8% in the experiment with HepG2.

Consider `COc1cc2ncnc(Nc3ccc(OC(F)(F)c4ccccc4)cc3)c2cc1OC.Cl`, for which the Inhibition in the experiment on Plasmodium falciparum [1] is 91%; in the experiment with HepG2, 14%.

In the case of `Brc1ccsc1-c1nc(NC2CCN(Cc3ccccc3)CC2)no1`, the Inhibition in the experiment on Plasmodium falciparum [1] is listed as 80%; in the experiment on HepG2 it was 0%.

`N=C1SC(=Cc2cn[nH]c2-c2ccc(F)cc2)C(=O)N1c1nccs1`: the Inhibition was determined as 91% in the experiment with Plasmodium falciparum [1] and 28% in the experiment with HepG2.

With `COc1ccc(C2CC(c3cccs3)=NN2C(=O)COc2cccc(C(C)=O)c2)cc1OC` (stereo unspecified), the values for the Inhibition in the experiment on Plasmodium falciparum [1] and with HepG2 were 99% and 10%, respectively.

`O=C(NNC(=O)c1ccc(CN2CCC(c3nc4ccccc4[nH]3)CC2)cc1)Nc1ccc(Oc2ccccc2)cc1.O=C(O)C(F)(F)F`: the Inhibition in the experiment on Plasmodium falciparum [1] stood at 86%; with HepG2 it was 0%.

For `O=C(O)C(F)(F)F.Oc1ccc(CNCC2CCN(CC3CCCCC3)CC2)cc1`, the results for the Inhibition with Plasmodium falciparum [1] and in the experiment with HepG2 were 82% and 9%, respectively.

Regarding `Cc1ccc(-n2c(C)cc(C(=O)CN3C(=O)NC(Cc4ccccc4)C3=O)c2C)cc1` (stereo unspecified), the results for the Inhibition in the experiment on Plasmodium falciparum [1] and with HepG2 were 82% and 0%, respectively.
